This is an account of results in PubChem BioAssay (NCATS).

Holding throughout (experiment): qHTS profiling for inhibitors of Plasmodium falciparum proliferation (AID 504749); further: nearly all actives have a fitted effect of over 60% in size
Common to all, as to details: P. falciparum in erythrocytes, SYBR Green DNA, 72 h; series mostly up to 28.7 µM
(qHTS replaces the single test concentration by a dilution series.)

One assay relates to CP252. In a few lines:
(§1)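 Each compound contacts P. falciparum-infected red blood cells for 72 h at 37 C; lysis buffer (Tris, EDTA, saponin, Triton X, SYBR Green I) is added and fluorescence measured next morning; values normalized to controls.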

The subject of another assay is CP256. In a few lines:
as §1

The subject of the next assay is CP260. In a few lines: as §1
Another assay deals with CP262. In a few lines: as §1
The next assay deals with CP265. In a few lines:
as §1

A further assay deals with CP266. In short, it runs like this:
as §1

The next assay concerns CP268. In short, it runs like this: as §1
Another assay deals with CP269. In a few lines:
as §1

Another assay relates to CP286. In short, it runs like this:
as §1

A further assay concerns CP297. In short, it runs like this:
as §1

A further assay has as its system CP305. In short, it runs like this:
as §1

The subject of a further assay is CP315. In a few lines:
as §1

For another assay, the system named is CP325. In a few lines: as §1
The next assay deals with CP329. In short, it runs like this: as §1
Another assay deals with CP335. In short, it runs like this:
as §1

In another assay the test system is DFO2036. In short, it runs like this: as §1
The next assay relates to DIV14. In short, it runs like this:
as §1

The next assay concerns DIV17. In a few lines: as §1
The test system of another assay is DIV30. In a few lines:
as §1

The next assay has as its system CP291. In a few lines:
as §1

Results filed as inconclusive are left out. Activity calls are given as the source filed them. The call rests on the fitted dose curve; in most records, active means well fitted inhibition curve with a large enough effect; inconclusive means small, poorly fitted or top-dose-only effect; inactive means flat fitted curve, though single readings scatter.
Potency means the concentration at half of the fitted maximal effect.

In the case of `CCN(CC)CCOCCOC(=O)C1(c2ccccc2)CCCC1`, the Potency result with CP252, in the assay on CP262, with CP266, with CP315 and with CP329 was “inactive” in each case. Besides, the Potency with CP256 was 11.2 µM (active); in the assay on CP260, 11.2 µM (active); in the assay with CP265, 3.98 µM (active); in the assay with CP268, 15.1 µM (active); in the assay with CP269, 13.5 µM (active); with CP286, 12.6 µM (active). Further, the Potency was 6.75 µM (active) with CP297; 13.5 µM (active) with CP305; 15.1 µM (active) in the assay with CP325; 9.53 µM (active) with CP335; 12.6 µM (active) with DFO2036; 2.39 µM (active) in the assay with DIV14. The Potency with DIV17 was 3.79 µM (active); in the assay with DIV30 it was 7.57 µM (active).

`CN(C(=O)CCCOc1ccc2[nH]c(=O)ccc2c1)C1CCCCC1`: the Potency result with CP252, in the assay with CP256, in the assay with CP260, in the assay with CP262, in the assay with CP265 and in the assay on CP268 was “inactive” in each case. The Potency result in the assay on CP269, with CP286, in the assay on CP305, in the assay with CP315, in the assay with CP325 and in the assay on CP329 was “inactive” each time. Also, the Potency entry in the assay on CP335 and in the assay on DFO2036 was “inactive” in each case.

Consider `OCCN1CCN(CCCN2c3ccccc3C=Cc3ccccc32)CC1`, for which the Potency in the assay with CP252 is 6.31 µM (active); with CP256 it was 3.55 µM (active); with CP260, 5.01 µM (active); with CP262, 6.75 µM (active); with CP265, 4.47 µM (active); in the assay with CP266 it was 13.5 µM (active). Moreover, the Potency in the assay with CP268 is 13.5 µM (active); in the assay on CP269 it was 9.53 µM (active); with CP286, 7.08 µM (active); with CP291, 12 µM (active); in the assay on CP297, 12 µM (active); in the assay on CP305, 10.7 µM (active). Besides, the Potency in the assay with CP325 was 8.49 µM (active); in the assay with CP335, 6.75 µM (active); with DFO2036, 11.2 µM (active); with DIV14, 1.2 µM (active); in the assay on DIV17, 1.69 µM (active); with DIV30, 6.75 µM (active).

`O=C1NCN(c2ccccc2)C12CCN(CCCC(c1ccc(F)cc1)c1ccc(F)cc1)CC2`: the Potency in the assay on CP252 is 7.08 µM (active); with CP256, 5.01 µM (active); with CP260, 10 µM (active); with CP265, 5.62 µM (active); in the assay on CP268 it was 8.49 µM (active); in the assay with CP286 it was 7.08 µM (active). Further, the Potency in the assay with CP305 is 7.57 µM (active); in the assay on CP329, 4.78 µM (active); in the assay with CP335, 4.78 µM (active); in the assay with DFO2036, 7.08 µM (active); with DIV14, 7.57 µM (active); in the assay on DIV17 it was 6.75 µM (active). In the assay on CP262, the Potency result is “inactive”.

Turning to `C#CCN(C)CCCOc1ccc(Cl)cc1Cl`, the Potency entry with CP252, with CP256, in the assay with CP260, with CP262, with CP265 and in the assay on CP266 was “inactive” throughout. The Potency result in the assay with CP268, with CP269, in the assay with CP286, in the assay with CP291, in the assay with CP297 and in the assay with CP305 was “inactive” each time. For the same compound, the Potency entry with CP315, with CP325, with CP329, in the assay with CP335, in the assay with DFO2036 and in the assay with DIV14 was “inactive” throughout. Besides, the Potency result with DIV30 is “inactive”.

In the case of `C[C@]12CCC(=O)C=C1CC[C@@H]1[C@@H]2CC[C@@]2(C)[C@H]1CC[C@]2(O)C(=O)CO`, the Potency entry in the assay with CP252, in the assay on CP256, with CP260, with CP262, with CP265 and in the assay with CP266 was “inactive” throughout. For the same compound, the Potency result in the assay with CP268, in the assay on CP269, in the assay on CP286, with CP291, with CP297 and in the assay on CP305 was “inactive” in each case. Besides, the Potency entry with CP315, with CP325, in the assay on CP329, with CP335, with DFO2036 and in the assay on DIV14 was “inactive” each time. Besides, the Potency entry in the assay with DIV17 and with DIV30 was “inactive” throughout.

Take `Cc1ccc(S(=O)(=O)NC(=O)NN2CCCCCC2)cc1`: the Potency entry in the assay on CP252, in the assay on CP256, with CP260, in the assay on CP265, in the assay with CP266 and with CP268 was “inactive” each time. The Potency entry in the assay with CP269, in the assay on CP286, in the assay on CP291, in the assay with CP297, in the assay on CP305 and with CP315 was “inactive” in each case. Besides, the Potency result in the assay with CP325, with CP329, in the assay with CP335, in the assay on DFO2036, in the assay on DIV14 and with DIV17 was “inactive” each time. For the same compound, in the assay on DIV30, the Potency result was “inactive”.

On to `CN(C)C(=O)Oc1cccc([N+](C)(C)C)c1`, for which the Potency entry in the assay with CP252, in the assay on CP256, with CP260, in the assay on CP262, in the assay with CP265 and in the assay on CP266 was “inactive” throughout. Moreover, the Potency entry in the assay with CP268, in the assay on CP269, in the assay on CP286, in the assay on CP291, in the assay with CP297 and in the assay with CP305 was “inactive” each time. Besides, the Potency entry with CP315, in the assay with CP325, with CP329, in the assay with CP335, in the assay on DFO2036 and with DIV14 was “inactive” in each case. Also, the Potency entry with DIV17 and in the assay with DIV30 was “inactive” in each case.

With `Nc1c2c(nc3ccccc13)CCCC2O` (stereo not given), the Potency entry in the assay on CP252, in the assay with CP256, in the assay with CP260, in the assay with CP262, in the assay with CP265 and in the assay on CP266 was “inactive” throughout. For the same compound, the Potency result with CP268, with CP269, with CP286, with CP291, in the assay with CP297 and with CP305 was “inactive” each time. In addition, the Potency entry in the assay with CP315, with CP325, with CP329, with CP335, in the assay on DFO2036 and in the assay with DIV14 was “inactive” throughout. Further, the Potency result with DIV30 was “inactive”.

Take `CCOC(=O)C1=C(C)NC(C)=C(C(=O)OC)C1c1cccc(Cl)c1Cl` (stereo not given): the Potency entry in the assay with CP252, in the assay with CP256, in the assay on CP260, in the assay on CP262, in the assay with CP265 and with CP266 was “inactive” throughout. The Potency entry in the assay on CP268, in the assay on CP269, in the assay with CP286, in the assay on CP297, with CP305 and in the assay on CP315 was “inactive” in each case. For the same compound, the Potency result with CP325, in the assay with DFO2036, in the assay with DIV14, in the assay on DIV17 and in the assay on DIV30 was “inactive” in each case.

Regarding `CCN(CC)CCNC(=O)c1cc(S(C)(=O)=O)ccc1OC`, the Potency entry in the assay on CP252, in the assay on CP256, in the assay on CP260, in the assay on CP262, in the assay on CP265 and with CP286 was “inactive” throughout. In addition, the Potency entry in the assay with CP335 and in the assay on DFO2036 was “inactive” throughout.

For `CCN(CC)CCNC(=O)c1ccc(NC(C)=O)cc1`, the Potency result in the assay on CP252, in the assay with CP256, with CP260, in the assay on CP262, with CP265 and in the assay with CP268 was “inactive” each time. In addition, the Potency result in the assay with CP269, in the assay on CP286, in the assay on CP291, in the assay with CP297, in the assay with CP305 and in the assay on CP315 was “inactive” throughout. Also, the Potency result with CP325, in the assay on CP329, in the assay on CP335, with DFO2036, with DIV14 and in the assay on DIV17 was “inactive” each time. Further, in the assay on DIV30, the Potency entry was “inactive”.
